Assay results as given in publication PMC5700166.

Columns and labels:
Assay in all cases: protein-binding microarray (PBM); PBM: ~300 nM protein, 6 mM HEPES pH 7.8, 80 mM KCl, 0.5 mM EDTA, 0.5 mM EGTA, 6% glycerol, 35 ng/ul poly-dIdC, 1% milk, 1 h, room temperature; Ap Aiptasia and Nv Nematostella (sea anemones) / Co Capsaspora / Aq Amphimedon (sponge) / Dm Drosophila / Hu human; RHD is the Rel homology domain; high values mean tight binding
Conditions in all cases: dsDNA, one strand shown
[1] = biological target: T1, GST-Ap-NF-kB RHD (Exaiptasia pallida (Aiptasia), UniProt A0A913YAJ5 2-422)
T1 sequence: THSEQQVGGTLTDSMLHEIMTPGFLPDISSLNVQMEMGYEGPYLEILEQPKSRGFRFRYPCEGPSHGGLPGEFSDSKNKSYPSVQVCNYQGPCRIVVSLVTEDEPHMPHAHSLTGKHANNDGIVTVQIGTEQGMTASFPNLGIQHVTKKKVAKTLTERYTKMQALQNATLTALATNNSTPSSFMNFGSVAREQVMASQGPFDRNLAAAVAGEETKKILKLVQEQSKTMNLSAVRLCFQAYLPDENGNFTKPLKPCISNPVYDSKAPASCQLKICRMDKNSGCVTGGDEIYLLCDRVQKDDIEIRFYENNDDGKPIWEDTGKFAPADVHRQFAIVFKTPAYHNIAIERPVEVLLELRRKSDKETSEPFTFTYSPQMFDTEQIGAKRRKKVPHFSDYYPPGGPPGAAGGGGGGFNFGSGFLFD

[2] = biological target: T2, GST-Nv-NF-kB (Cys allele) (Nematostella vectensis, UniProt E5G601 2-411)
T2 sequence: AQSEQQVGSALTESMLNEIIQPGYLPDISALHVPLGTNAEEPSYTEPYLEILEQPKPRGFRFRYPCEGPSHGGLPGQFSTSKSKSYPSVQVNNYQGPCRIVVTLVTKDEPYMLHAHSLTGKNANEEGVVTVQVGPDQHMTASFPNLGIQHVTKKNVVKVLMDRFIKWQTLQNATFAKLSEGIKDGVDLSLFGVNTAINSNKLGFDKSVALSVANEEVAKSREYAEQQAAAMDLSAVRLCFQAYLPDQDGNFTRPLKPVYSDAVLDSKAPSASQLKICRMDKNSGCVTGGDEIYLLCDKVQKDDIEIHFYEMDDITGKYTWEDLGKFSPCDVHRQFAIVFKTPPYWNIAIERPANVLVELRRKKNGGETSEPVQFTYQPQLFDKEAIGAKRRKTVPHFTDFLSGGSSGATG

[3] = biological target: T3, GST-Co-NF-kB (Capsaspora owczarzaki, UniProt F1ARL5 200-546)
T3 sequence: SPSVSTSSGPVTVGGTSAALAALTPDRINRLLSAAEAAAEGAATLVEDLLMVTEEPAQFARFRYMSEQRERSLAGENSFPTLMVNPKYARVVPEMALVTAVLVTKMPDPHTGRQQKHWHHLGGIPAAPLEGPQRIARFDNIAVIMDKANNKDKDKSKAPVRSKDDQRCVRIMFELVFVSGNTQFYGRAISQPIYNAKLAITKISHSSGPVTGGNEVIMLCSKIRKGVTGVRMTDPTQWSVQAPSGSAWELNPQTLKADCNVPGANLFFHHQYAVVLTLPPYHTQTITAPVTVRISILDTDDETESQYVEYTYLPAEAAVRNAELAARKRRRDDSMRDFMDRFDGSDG

[4] = biological target: T4, GST-Dm-Relish (Drosophila melanogaster, UniProt Q94527 99-473)
T4 sequence: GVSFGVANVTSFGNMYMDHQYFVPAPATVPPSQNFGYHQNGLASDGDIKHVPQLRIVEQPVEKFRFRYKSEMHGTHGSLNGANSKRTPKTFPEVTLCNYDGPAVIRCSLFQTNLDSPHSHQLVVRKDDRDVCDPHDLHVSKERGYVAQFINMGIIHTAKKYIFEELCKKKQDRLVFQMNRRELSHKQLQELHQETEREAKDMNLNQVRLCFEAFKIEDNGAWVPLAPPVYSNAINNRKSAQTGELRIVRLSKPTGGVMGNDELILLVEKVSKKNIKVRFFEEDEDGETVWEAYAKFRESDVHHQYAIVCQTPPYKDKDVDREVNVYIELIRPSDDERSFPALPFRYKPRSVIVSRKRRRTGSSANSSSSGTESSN

[5] = biological target: T5, GST-Aq-NF-kB (Amphimedon queenslandica, UniProt A9Y5G7 2-389)
T5 sequence: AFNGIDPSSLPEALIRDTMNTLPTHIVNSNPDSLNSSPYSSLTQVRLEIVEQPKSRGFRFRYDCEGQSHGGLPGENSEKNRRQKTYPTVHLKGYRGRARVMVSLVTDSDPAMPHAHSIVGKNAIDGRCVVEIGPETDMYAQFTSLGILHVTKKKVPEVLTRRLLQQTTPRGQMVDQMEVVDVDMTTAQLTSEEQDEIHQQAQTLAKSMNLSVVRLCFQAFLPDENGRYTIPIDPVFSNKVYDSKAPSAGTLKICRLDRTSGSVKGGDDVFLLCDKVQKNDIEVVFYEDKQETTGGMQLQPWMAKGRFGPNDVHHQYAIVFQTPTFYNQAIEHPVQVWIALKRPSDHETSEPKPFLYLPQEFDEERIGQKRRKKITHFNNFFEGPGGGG

| Sequence | binding signal [1] [z-score] | binding signal [2] [z-score] | binding signal [3] [z-score] | binding signal [4] [z-score] | binding signal [5] [z-score] |
| --- | --- | --- | --- | --- | --- |
| CCGATTAACATCAAGGGGTCCCCTGATGTTAATCGGGTCTTGATTCGCTTGACGCTGCTG | 5.55 | 3.3 | 1.66 | 6.15 | 4.02 |
| CCGATTAACATCAGGGGGTACCCTGATGTTAATCGGGTCTTGATTCGCTTGACGCTGCTG | 7.79 | 4.44 | 4.14 | 6.71 | 6.6 |
| CCGATTAACATCAGGGGGTAAAATGATGTTAATCGGGTCTTGATTCGCTTGACGCTGCTG | 4.43 | 4.2 | 8.57 | 3.24 | 4.16 |
| CCGATTAACATCAGGCAATTCCCTGATGTTAATCGGGTCTTGATTCGCTTGACGCTGCTG | 2.76 | 5.17 | 1.58 | 2.03 | 6.13 |
| CCGATTAACATCAGGGGGCAAGATGATGTTAATCGGGTCTTGATTCGCTTGACGCTGCTG | 2.07 | 2.14 | 2.69 | 1.01 | 2.76 |
| CCGATTAACATCAAAAGACCCCCTGATGTTAATCGGGTCTTGATTCGCTTGACGCTGCTG | 6.38 | 5.12 | 3.12 | 8.16 | 6.25 |
| CCGATTAACATCAGGGGGTGTACTGATGTTAATCGGGTCTTGATTCGCTTGACGCTGCTG | 3.65 | 3.29 | 2.61 | 8.3 | 4.78 |
| CCGATTAACATCAGGACGTTCCCTGATGTTAATCGGGTCTTGATTCGCTTGACGCTGCTG | 2.27 | 2.22 | 1.01 | 1.51 | 5.14 |
| CCGATTAACATCACGCAACCCCCTGATGTTAATCGGGTCTTGATTCGCTTGACGCTGCTG | 5.37 | 3.7 | 2 | 5.08 | 3.89 |
| CCGATTAACATCAGGCGATTCCCTGATGTTAATCGGGTCTTGATTCGCTTGACGCTGCTG | 1.93 | 2.99 | 1.44 | 2.34 | 3.88 |
| CCGATTAACATCAGGGAGATTTATGATGTTAATCGGGTCTTGATTCGCTTGACGCTGCTG | 3.69 | 5.42 | 2.8 | 1.71 | 5.99 |
| CCGATTAACATCAAGTTTACCCCTGATGTTAATCGGGTCTTGATTCGCTTGACGCTGCTG | 3.21 | 2.2 | 6.61 | 2.4 | 2.91 |
| CCGATTAACATCACCACTTTCCCTGATGTTAATCGGGTCTTGATTCGCTTGACGCTGCTG | 3.21 | 4.07 | 3.94 | 1.32 | 3.11 |
| CCGATTAACATCAAGTGTTTCCCTGATGTTAATCGGGTCTTGATTCGCTTGACGCTGCTG | 2.2 | 3.22 | 3.78 | 4.7 | 3.79 |
| CCGATTAACATCAATTGCCCCCCTGATGTTAATCGGGTCTTGATTCGCTTGACGCTGCTG | 4.5 | 2.81 | 5.24 | 3.87 | 4.63 |
| CCGATTAACATCAATGGGAATTCTGATGTTAATCGGGTCTTGATTCGCTTGACGCTGCTG | 2.8 | 4.72 | 2.98 | 4.26 | 3.51 |
| CCGATTAACATCAAATTCCCACTTGATGTTAATCGGGTCTTGATTCGCTTGACGCTGCTG | 2.15 | 4.13 | 2.26 | 4.38 | 2.47 |
| CCGATTAACATCAGGGAACTTTATGATGTTAATCGGGTCTTGATTCGCTTGACGCTGCTG | 4.27 | 4.23 | 2.81 | 4.83 | 5.17 |
| CCGATTAACATCAGGAACCCCCATGATGTTAATCGGGTCTTGATTCGCTTGACGCTGCTG | 7.5 | 5 | 2.67 | 9.25 | 5.35 |
| CCGATTAACATCATAATTCCCAATGATGTTAATCGGGTCTTGATTCGCTTGACGCTGCTG | 1.92 | 3.54 | 2.94 | 2.22 | 2.84 |
| CCGATTAACATCAGGGATACCCCTGATGTTAATCGGGTCTTGATTCGCTTGACGCTGCTG | 6.66 | 5.69 | 4 | 7.22 | 6.98 |
| CCGATTAACATCAGAATATTCCCTGATGTTAATCGGGTCTTGATTCGCTTGACGCTGCTG | 5.6 | 6.1 | 3.41 | 3.01 | 5.6 |
| CCGATTAACATCACCCCTCCCCCTGATGTTAATCGGGTCTTGATTCGCTTGACGCTGCTG | 4.84 | 3.91 | 4.73 | 3.78 | 4.12 |
| CCGATTAACATCACAAAACTCCCTGATGTTAATCGGGTCTTGATTCGCTTGACGCTGCTG | 4.94 | 6.58 | 2.13 | 5.41 | 6.32 |
| CCGATTAACATCAACCCTCCCCCTGATGTTAATCGGGTCTTGATTCGCTTGACGCTGCTG | 3.89 | 3.26 | 4.5 | 2.76 | 3.64 |
| CCGATTAACATCAGGGGGATGTATGATGTTAATCGGGTCTTGATTCGCTTGACGCTGCTG | 4.97 | 4.88 | 4.13 | 4.17 | 4.11 |
| CCGATTAACATCAGGGAATATAATGATGTTAATCGGGTCTTGATTCGCTTGACGCTGCTG | 3.2 | 3.59 | 3.13 | 1.66 | 3.14 |
| CCGATTAACATCAAACCCCCCCCTGATGTTAATCGGGTCTTGATTCGCTTGACGCTGCTG | 7.29 | 5.16 | 4.79 | 6.75 | 5.35 |
